Inconclusive results are not listed. Where a call stands in place of a potency, no number is given. A number with no mark means an inactive call. The source made the active and inactive calls. Calls come from the whole dose curve; as a rule, active = well fitted inhibition curve with a large enough effect; inconclusive = small, poorly fitted or top-dose-only effect; inactive = flat fitted curve, though single readings scatter.
Experiment: P-glycoprotein substrates identified in KB-8-5-11 adenocarcinoma cell line, qHTS therapeutic library screen (AID 1346987); note: nearly all actives have a fitted effect of over 65% in size
Conditions: KB-8-5-11 (P-gp overexpressing) viability, CellTiter-Glo, 72 h; series mostly up to 44.5 µM
Summary of the method: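 KB-8-5-11: colchicine-selected sub-line of KB-3-1 over-expressing P-gp; assay medium lacked colchicine. 72 h drug exposure at 37 degree C, CellTiter-Glo.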

Compound	Potency	activity change, negative = cytotoxicity	outcome
COC(=O)C1=COC(OC2OC(CO)C(O)C(O)C2O)C2C(C)C(OC(=O)/C=C/c3ccc(O)cc3)C(O)C12 (stereo not drawn)	inactive		
Cc1c(Cc2ccc3ccccc3n2)c2cc(F)ccc2n1CC(=O)O	inactive		
COc1cc(CO)cc(OC)c1O[C@@H]1O[C@H](CO)[C@@H](O)[C@H](O)[C@H]1O	inactive		
CC(=O)c1ccc(O[C@@H]2O[C@H](CO[C@@H]3OC[C@@H](O)[C@H](O)[C@H]3O)[C@@H](O)[C@H](O)[C@H]2O)cc1	inactive		
CC1(C)C[C@H]2C=C(C=O)[C@]3(C(=O)O)C[C@]3(C)[C@H]2C1	inactive		
COc1ccc(/C=C/C(=O)O[C@@H]2[C@@H](OC(C)=O)[C@@H](OC(C)=O)[C@H](O[C@H]3[C@@H]4C=CO[C@@H](O[C@@H]5O[C@H](CO)[C@@H](O)[C@H](O)[C@H]5O)[C@@H]4[C@@]4(CO)O[C@@H]34)O[C@H]2C)cc1	inactive		
CC(C)[C@@H](C(=O)O)N1Cc2c(cc(O)c3c2O[C@]2(C3)[C@H](C)CCC3C(C)(C)[C@H](O)[C@H](O)C[C@@]32C)C1=O (stereo partly drawn)	inactive		
O=C(OC[C@H]1O[C@@H](Oc2ccccc2CO)[C@H](O)[C@@H](O)[C@@H]1O)c1ccccc1	inactive		
O=C(/C=C/c1ccc(O)c(O)c1)O[C@H]1[C@H](OC2CCCCC2O)O[C@H](CO)[C@@H](O)[C@@H]1O (stereo partly drawn)	inactive		
C=CCC/C=C/C#CCCCCCCCC[C@H]1C(=O)O[C@H](C)[C@@H]1O	inactive		
CC(C)(OC1OC(CO)C(O)C(O)C1O)C1CCC(O)(CO)C2CC(=O)C(C)(O)C2C1 (stereo not drawn)	inactive		
CC1CC2OCC3(O)CCC(O)C(C14CC(c1ccoc1)OC4=O)C23CO (stereo not drawn)	inactive		
CC(O)/C=C/C1(O)C(C)C(O)C(O[C@@H]2O[C@H](CO)[C@@H](O)[C@H](O)[C@H]2O)CC1(C)C (stereo partly drawn)	inactive		
C=CC(C)(CCC=C(C)C)O[C@@H]1O[C@H](CO)[C@@H](O)[C@H](O)[C@H]1O (stereo partly drawn)	inactive		
COc1cc(-c2ccc(O)cc2)c(OC)c(O)c1C1=CC(=O)OC1CC(=O)O (stereo not drawn)	inactive		
C=C(C)[C@H]1CC[C@]2(C(=O)O)CC[C@]3(C)C(CCC4[C@@]5(C)CCC(=O)C(C)(C)C5CC[C@]43C)C12 (stereo partly drawn)	inactive		
C[C@]1(OC(=O)/C=C/c2ccc(O)cc2)C[C@@H](O)[C@]2(O)C=CO[C@@H](O[C@@H]3O[C@H](CO)[C@@H](O)[C@H](O)[C@H]3O)C12 (stereo partly drawn)	inactive		
COc1cc(C(C)=O)ccc1O[C@@H]1O[C@H](CO[C@@H]2OC[C@@H](O)[C@H](O)[C@H]2O)[C@@H](O)[C@H](O)[C@H]1O	inactive		
CC(C)(Oc1ccc(-c2nc3cc(Cl)ccc3s2)cc1)C(=O)O	inactive		

Compound	Potency	activity change, negative = cytotoxicity	outcome
CC1CC(=O)C2C(O)(C1)CC(O)C13OC1c1c(O)cccc1C(=O)C23O (stereo not drawn)	inactive		
CC1=C(CO)CC(C(C)C2CCC3C4CC=C5CC(OC6OC(COC7OC(CO)C(O)C(O)C7O)C(O)C(O)C6O)CC(O)C5(C)C4CCC23C)OC1=O (stereo not drawn)	inactive		
COc1ccccc1CN[C@H]1CCCN[C@H]1c1ccccc1	inactive		
CC1(C)CC[C@]2(C(=O)O[C@@H]3O[C@H](CO)[C@@H](O)[C@H](O)[C@H]3O)CC[C@]3(C)C(=CCC4[C@@]5(C)C[C@H](O)[C@H](O[C@@H]6O[C@H](C(=O)O)[C@@H](O)[C@H](O)[C@H]6O)[C@@](C)(CO)C5CC[C@]43C)C2C1 (stereo partly drawn)		-7.52% [at 9.29 µM]	
C/C(=C\CO)CC/C=C(\C)C(=O)O[C@@H]1O[C@H](CO)[C@@H](O)[C@H](O)[C@H]1O	inactive		
COc1cccc(C(=O)NCCNc2nc3cc(C)cc(C)c3cc2C#N)c1	inactive		
CCC1OC(=O)C(C)CC(C)C(=O)/C(C)=C/C(C)C(=O)/C=C/C1(C)O (stereo not drawn)	inactive		
COC(=O)Cn1nc(-c2cccc(OC)c2)c2ccccc21	inactive		
Cc1nnc(-c2sc(NC(=O)[C@H](C(C)C)n3c(=O)[nH]c4ccccc4c3=O)nc2C)o1	inactive		
OC[C@@]1(O)CO[C@H](OC[C@H]2O[C@@H](OC(CCCCc3ccc(O)cc3)CCc3ccc(O)cc3)[C@H](O)[C@@H](O)[C@@H]2O)[C@@H]1O (stereo partly drawn)	inactive		
CC(=O)O[C@@H]1C(O)C[C@@]2(C)C(CC[C@@H](C)C23Cc2c(O)cc4c(c2O3)CNC4=O)C1(C)C (stereo partly drawn)	inactive		
C=C(C(=O)O)C1CC(OC(=O)CC(C)CC)C2(C)CCCC(=C)C2C1 (stereo not drawn)	inactive		
C/C=C(\C)C(=O)OC[C@H]1O[C@@H](O[C@H]2[C@@H](O[C@H]3O[C@H](CO)[C@@H](O)[C@H](O)[C@H]3O[C@@H]3O[C@H](CO)[C@@H](O)[C@H](O)[C@H]3O)O[C@H](COC(=O)/C(C)=C/C)[C@@H](O)[C@@H]2O)[C@H](O)[C@@H](O)[C@@H]1O			inactive [at 9.29 µM]
CC(C)(O)[C@@H]1CC[C@]2(CO)[C@@H](O)CC[C@](C)(O)[C@H]2[C@@H]1O[C@@H]1O[C@H](CO)[C@@H](O)[C@H](O)[C@H]1O	inactive		
C=C(COC(=O)CC(C)C)C1Cc2cc(C(C)=O)ccc2O1 (stereo not drawn)	inactive		
CC(=O)OCC1OC(OC2COC(OC3COC(OC4C(OC5C(CO)OC(OC6CCC7(C)C(CCC8(C)C7CC=C7C9CC(C)(C)CCC9(C(=O)OC9OC(CO)C(O)C(O)C9OC9OCC(OC%10OCC(O)(CO)C%10O)C(O)C9O)C(O)CC78C)C6(C)C)C(O)C5O)OCC(O)C4O)C(O)C3O)C(O)C2O)C(OC(=O)/C=C/c2ccccc2)C(O)C1OC(C)=O (stereo not drawn)		0.531% [at 5.11 µM]	
CC(CC12CCCN1C(=O)C1CCCN1C2=O)OC(N)=O (stereo not drawn)	inactive		
COCC1OC(n2cnc3c(=O)[nH]cnc32)C(O)C1O (stereo not drawn)	inactive		
C=C(C(=O)O)[C@@H]1CC[C@@]2(C)CCC[C@@](C)(O)[C@@H]2C1	inactive		
